Measured values published in the supplement of paper PMC11417369.
± gives the standard deviation of the averaged measurements. The full ranking holds about 25,000 sequences; the median of “ln(normalized median fluorescence intensity)” is about 10, and the highest 2% start at about 12. The sample holds the highest values, similar sequences and a random draw of the others, so the mix is not that of the screen.

These sequences were tested on PfAP2-G AP2 domain (GST-tagged) (assay: gcPBM binding intensity (ln(normalized median fluorescence intensity)); higher = stronger DNA binding).
Procedure, shortened: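 The highest Masliner-normalised natural-log median intensity across replicate spots of either probe orientation is reported as binding intensity. GST-tagged P. falciparum DNA-binding domains expressed in E. coli were applied for 1 h to an Agilent 4 × 180k array of primer-extended double-stranded 36-bp intergenic genomic probes plus negative controls, and bound protein was detected with Alexa488 anti-GST antibody and scanned at 488 nm.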

Row | Sequence | gcPBM binding intensity (ln)
1 | ATATTGTGTTATAAATGTACACAATTTCCTTTCATA [XGTACX_site7481] | 11.3 ± 0.79
2 | ATATAAAATAAATAAGTGCAGATAAATTTATGTGAC [GTGCAC_site9504] | 10.25 ± 0.057
3 | ATATTTATACATAAATGTACTTTTATATATTTAATA [XGTACX_site3020] | 11.1 ± 0.8
4 | ATATAATTTAATTTCTGTACATAAGAGAAAAAACAA [XGTACX_site4865] | 11.1 ± 0.64
5 | TTTTGTAATTTTGTATGTACACATTAAAGTAATATG [XGTACX_site2401] | 11.5 ± 0.91
6 | GTATAACTTTTGCGCGTACACACATTTATCCTCTTT [CACACA_site208] | 11.7 ± 0.86
7 | TATATTTTTTTAAAAAGTACTTTGTATATATATATA [XGTACX_site1300] | 11.1 ± 0.83
8 | TCTTGTTTATCAACAGCACACACAACAACAACAACA [CACACA_site8046] | 10.1 ± 0.23
9 | AAAAAAAAAAAGTACACACATACATATAAATATATA [CACACA_site1809] | 11.6 ± 0.95
10 | ATATATGTATATTTTTGTACGCATAAATATATTTTT [XGTACX_site827] | 11.3 ± 0.83
11 | TATATATAAAAAAAAAGTACATATAATATAATATTT [XGTACX_site7902] | 11.5 ± 1
12 | TATATATATACATATTGTACATATTACATGCTATTA [XGTACX_site1184] | 10.9 ± 0.64
13 | TAGTTTTCTTAAAGATGTACTTATTAAAAATAAACT [XGTACX_site1001] | 11.3 ± 1.1
14 | TGTGTATAAAAAAAGTGTACACAAAGTAAGACTTTA [XGTACX_site3759] | 11.7 ± 0.86
15 | TAATCTTTCGTACATGTACACACAGAAAAAAAAAAA [CACACA_site8798] | 11.8 ± 1.3
16 | TAATTTACACCTACGTGTACACACAAAAATATGTTT [XGTACX_site1868] | 11.6 ± 0.95
17 | TTTATTTATTTTTAACGTACGCACACATATAAATAT [XGTACX_site4042] | 11.4 ± 0.72
18 | TAAAAGTTCACCTGTACACACATATAAATATGTACA [CACACA_site6901] | 11.7 ± 0.85
19 | AAACATGATTATTATAGTACAATTATAATTATTATA [XGTACX_site2590] | 10.8 ± 0.59
20 | AAAGAATAATTAAATACACACATATTACAGTAAAAA [CACACA_site2450] | 10.03 ± 0.092
21 | ATATAAAAAAATTGCACACATAAATATATACATATA [CACACA_site1218] | 10.12 ± 0.064
22 | ATATAATAGAAGTGTACACACATATTTATGTCTGTA [CACACA_site3121] | 11.5 ± 0.74
23 | ATATATACGTATGAATGTATATTTGTTTGATTTTTT [CACACA_negctrl_site835] | 9.88 ± 0.12

Row | Sequence | gcPBM binding intensity (ln)
24 | CCCCCCCACGAACACACACACATACATACCACATAT [CACACA_site7149] | 12 ± 1
25 | GCACTCGTAAAAAGCACACATATAAAAACATTTATA [CACACA_site322] | 10.2 ± 0.26
26 | ATATATATATAGTACGCACACATAGTTGTACATTAA [CACACA_site2787] | 12 ± 1.3
27 | TCACTATAATAATTTACACACATTTTAAGAAAATGG [CACACA_site5867] | 10 ± 0.18
28 | ATAATTAAATAAAAAAGTACACATACATCATAATGC [XGTACX_site7656] | 11.5 ± 0.87
29 | AATAACAATTATAAAAGTACAGATTTTTATTTCTAA [XGTACX_site5746] | 11.1 ± 0.79
30 | GAAACGTTTTTGAGTAGTACACACACAATAAGGATG [XGTACX_site6809] | 11.7 ± 1.1
31 | AAAATAACGAGTCAAACACACATATATATATATATA [CACACA_site2039] | 10.1 ± 0.25
32 | TATTAAGTATTTTACGTACACACTTATAAATGTACA [CACACA_site3885] | 11.7 ± 0.82
33 | AAAAACGAAAAAAATACACACCTGAAAAGATATGTA [CACACA_site4644] | 9.72 ± 0.16
34 | TTGCTGTATTTATTTTGTACACATTTGGCATTATAT [XGTACX_site3408] | 11.2 ± 0.73
35 | AAGTACATACATAAAACACACACATATATATATATA [CACACA_site8541] | 10.5 ± 0.35
36 | AGGAGGTCAGTTCACAGTACCCAGAAACTCTACGAG [XGTACX_site2006] | 11.1 ± 0.73
37 | TAAAGTTATGCAATAACACACATATACAATACATAT [CACACA_site6698] | 9.98 ± 0.057
38 | AATACATGAATATGTAGTACAGAAAAAAAAAATATA [XGTACX_site1945] | 11.7 ± 0.95
39 | AATAGTAAAAATCACTGTACGTTTATTTTTAAAATG [XGTACX_site1035] | 11.7 ± 0.91
40 | TGGCACTAAAAAAATAAACACACAGATTTATATAAT [CACACA_site8386] | 9.81 ± 0.18
41 | CTTTATAATATTTGTTGTACACAAATATAACATATT [XGTACX_site709] | 11.6 ± 1.1
42 | ATGAACATGTGACAATGTACATTTATATCTTAAGAA [XGTACX_site4960] | 10.8 ± 0.43
43 | ATAATCACAAATAATTGTACATTTTGTTATATATAT [XGTACX_site7704] | 10.8 ± 0.45
44 | TTATAAATATAATATTGTACAAAATTTTAACATGTC [XGTACX_site5259] | 10.9 ± 0.59
45 | TTTTTGTTTGAACACTGTACGTATAAATATAAAAGT [XGTACX_site6476] | 11.7 ± 0.84
46 | ATATATATTATATGCACACTAATAAGACTATTTAAA [CACACA_site3554] | 10.1 ± 0.23

Row | Sequence | gcPBM binding intensity (ln)
47 | TTTCAAAGGAAATGGTGTACACAATTTTTCCTTTTT [XGTACX_site2340] | 11.7 ± 0.88
48 | CCCCCCCACGGACACACACACATACATACCACATAT [CACACA_site5303] | 11.7 ± 0.75
49 | AATTATTAAATATGTACACACGTACATTTTATAAAT [CACACA_site5341] | 11.6 ± 1
50 | TTTTTTTTTTTTACGTGTACATAAATGTTAAGTAAT [XGTACX_site3901] | 11.4 ± 0.91
51 | TTTCTTTTTGTTCGTGTACACACATGAAATTTATAA [CACACA_site8466] | 11.6 ± 0.86
52 | TTTGTAATAAACTACTTTTTTTTTTTTTTTTTTTTT [CACACA_negctrl_site571] | 10.9 ± 0.35
53 | AAAACAAATGAGTACACACACATAAAAGTTGAAAAT [CACACA_site6238] | 11.8 ± 1.3
54 | TATATATATATATATAGTACGCACACATAGTTGCAA [XGTACX_site5875] | 11.1 ± 0.67
55 | TTTATTTTATTTTCATGTACAAAAGGGGAATAATAA [XGTACX_site2704] | 10.9 ± 0.71
56 | TATATCTGTAAATGCACACATATGTGGATATACTTA [CACACA_site5013] | 10.1
57 | TGAAATAAAATTTGTACACACATATTTATTTATATA [CACACA_site6421] | 11.2 ± 0.97
58 | AAAAAAAATTTTATCTGTACACATTTTTTTCTTTTT [XGTACX_site4229] | 11.6 ± 0.74
59 | GAAATATTTGTAAAAACATGCATGGTACTTTTAAAA [TGCATGCA_site6] | 11 ± 0.7
60 | TAAGGTTCATTAAAGTGTACACATAAATACCGTAAC [XGTACX_site8212] | 11.6 ± 0.95
61 | TCATTTCACAGACACACACACACAAGATATTTCCTT [CACACA_site7774] | 10.1 ± 0.11
62 | ACCATTTGTACTTACGCACACATAAAATATATATAT [CACACA_site1545] | 11.5 ± 1
63 | TATATATATATAAGAAGTACAGAAAATTAGAAAAAA [XGTACX_site8773] | 11.7 ± 1.1
64 | TTATATTTTTACAAGAGTACATATATATATATATAT [XGTACX_site5383] | 11.4 ± 1.1
65 | AGCTCATGCAGGTGTACACAAAAAGAAAAAAAATAA [CACACA_site4828] | 11.7 ± 0.86
66 | TGAATAAATAAGATACGTACACACATATACAAAATA [XGTACX_site7758] | 11.5 ± 0.83
67 | CTTAGGTGTTCATAGAGTACAAATAAAAAAATAAGA [XGTACX_site2294] | 11.3 ± 0.95
68 | AACACAAGAACAGAACGTACACACACATATATATAT [XGTACX_site7347] | 11.3 ± 0.61
69 | AATATAAATAAAAACACACACACACCCATATATATA [CACACA_site2267] | 10.1 ± 0.32

Row | Sequence | gcPBM binding intensity (ln)
70 | ATCTCTTAAATTTTACGTACTTATTTTATCTTCTTA [XGTACX_site8877] | 11.2 ± 0.67
71 | AAATGAAATAAATGTAGTACACATATACAATATATA [XGTACX_site6951] | 11.7 ± 1.1
72 | TAAGTTATATGTACTACACACGTACACAAAATAAGA [CACACA_site9237] | 11.8 ± 1
73 | AACTTTTAGAAGAACACACACATATAGATTATGACC [CACACA_site6256] | 10.2 ± 0.014
74 | TATACATTTTTATAAAGTACACAAAAATAAATATAA [XGTACX_site1647] | 11.5 ± 0.95
75 | ATAAAAGATATTTTTACACACTTTTGATGAGATCGT [CACACA_site3053] | 10.08 ± 0.057
76 | ATATAATATTTATATGTACACACCTTAATCCTTAAA [CACACA_site3555] | 11.3 ± 0.81
77 | GGAAACCTTTTTTTTACACACAATATATTAAGACTT [CACACA_site4899] | 9.86 ± 0.014
78 | TTTCGTAAACAAATTTGTACGTACAAATTTATAAAT [XGTACX_site8175] | 11.7 ± 1.1
79 | ATATTTATATTTTCATGTACGTATTTTTATATATAT [XGTACX_site8478] | 11.6 ± 0.96
80 | TTTTTTTTTTTGTGAGTGCACGTATGAAGAGAAAAA | 10.9 ± 0.8
81 | AAAAAATTCTGGTACTGTACACATTTTTTTAAATTT [XGTACX_site6904] | 11.7 ± 1
82 | ACTTGACACGGACACACACACATATATAAAAAAAAA [CACACA_site4576] | 11.2 ± 0.91
83 | TAAAATATTACGTGTACACATAAATAAAAATAAAAA [CACACA_site5066] | 11.8 ± 0.92
84 | TTATTTTATAATAAAAGTACACAAAAAAAAAAAAAA [XGTACX_site7668] | 11.4 ± 1.1
85 | AATAATAAATTATGGTGTACGCATTTGTATATATAC [XGTACX_site5417] | 11.7 ± 0.98
86 | AAATAATATATATACACACACACATATATATATACA [CACACA_site554] | 10.03 ± 0.028
87 | AGTTTTATATTTCTGAGTACTTATGAATCTAGCTCG [XGTACX_site4330] | 11.2 ± 0.72
88 | TTATACATAAATTTTGTACACACAAAAAAAAAAAAG [CACACA_site8374] | 11.2 ± 0.87
89 | TTGTACTACAATCCTTTATTTATTTAAACCTGTATG [CACACA_negctrl_site428] | 11.6 ± 1.1
